Measured values reported in PubChem BioAssay.
This is one part of the list. Calls of active or inactive are those of the source.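 Rule for the calls, unless noted: active = mean inhibition above about 50% in the one-dose retest (limit read from the data); inactive = the rest.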

Assays:
[1] = target: Sentrin-specific protease 8 (Homo sapiens) (UniProt Q96LD8); assay: SENP8 protease inhibitors, retest, confirmation, biochemical, luminescence, single concentration (AID 488912;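 active = mean inhibition across replicates above about 50%, limit read from the data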); details: Recombinant SENP8, Z-RLRGG-aminoluciferin luminescence, 60 min; at 12.5 µM; stronger effect = higher value
Sequence of Sentrin-specific protease 8 (Homo sapiens) (Q96LD8 whole entry, looked up): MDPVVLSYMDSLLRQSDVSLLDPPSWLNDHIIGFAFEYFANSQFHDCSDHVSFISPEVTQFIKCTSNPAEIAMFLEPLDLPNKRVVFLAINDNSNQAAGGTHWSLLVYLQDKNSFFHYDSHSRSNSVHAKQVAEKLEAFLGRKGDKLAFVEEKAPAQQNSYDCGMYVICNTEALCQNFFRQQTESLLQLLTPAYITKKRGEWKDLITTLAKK

[2] = target: Sentrin-specific protease 6 (Homo sapiens) (UniProt Q9GZR1); assay: SENP6 protease inhibitors, confirmation, biochemical, luminescence, single concentration (AID 488915); details: recombinant SENP6, Z-RLRGG-aminoluciferin luminescence; at 12.5 µM; stronger effect = higher value
Sequence of Sentrin-specific protease 6 (Homo sapiens) (Q9GZR1 628-1112 limits assumed): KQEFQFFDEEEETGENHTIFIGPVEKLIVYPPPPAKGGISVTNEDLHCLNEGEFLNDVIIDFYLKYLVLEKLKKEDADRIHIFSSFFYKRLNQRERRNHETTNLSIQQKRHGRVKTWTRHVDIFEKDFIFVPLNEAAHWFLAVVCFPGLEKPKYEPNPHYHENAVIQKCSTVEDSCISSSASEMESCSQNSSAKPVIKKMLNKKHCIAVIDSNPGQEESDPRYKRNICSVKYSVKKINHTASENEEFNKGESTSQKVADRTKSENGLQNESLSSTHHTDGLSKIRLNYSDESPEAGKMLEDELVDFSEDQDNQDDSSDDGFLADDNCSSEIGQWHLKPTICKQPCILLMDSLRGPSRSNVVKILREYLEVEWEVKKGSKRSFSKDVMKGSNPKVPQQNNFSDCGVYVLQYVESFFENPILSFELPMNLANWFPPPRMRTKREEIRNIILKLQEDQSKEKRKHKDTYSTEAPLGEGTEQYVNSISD

[3] = target: Sentrin-specific protease 7 (Homo sapiens) (UniProt Q9BQF6); assay: SENP7 protease inhibitors, retest, confirmation, biochemical, luminescence, single concentration (AID 488917); details: recombinant SENP7, Z-RLRGG-aminoluciferin luminescence, 40 min; at 12.5 µM; stronger effect = higher value
Sequence of Sentrin-specific protease 7 (Homo sapiens) (Q9BQF6 706-1050 limits assumed): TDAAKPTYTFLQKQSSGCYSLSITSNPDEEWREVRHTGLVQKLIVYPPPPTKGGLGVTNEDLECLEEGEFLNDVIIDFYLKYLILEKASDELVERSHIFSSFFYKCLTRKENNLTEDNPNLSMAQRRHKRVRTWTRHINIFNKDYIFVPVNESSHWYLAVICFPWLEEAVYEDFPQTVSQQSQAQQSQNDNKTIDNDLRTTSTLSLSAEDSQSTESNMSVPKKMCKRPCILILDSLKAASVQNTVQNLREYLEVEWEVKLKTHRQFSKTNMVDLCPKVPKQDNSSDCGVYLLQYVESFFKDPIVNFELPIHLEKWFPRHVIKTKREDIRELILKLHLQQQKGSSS

Caspase-3 (Homo sapiens) = Caspase-3 (Homo sapiens) (UniProt P42574); assay: caspase-3 protease inhibitors, confirmation, selectivity assay for SENP inhibitor project, biochemical, single concentration (AID 488918;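 active = mean inhibition above about 50%, limit read from the data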;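 note: plate controls were enzyme with DMSO for no effect and wells without caspase-3 for full effect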); details: purified caspase-3, Z-DEVD-aminoluciferin luminescence, 60 min; at 12.5 µM; stronger effect = higher value
Sequence of Caspase-3 (Homo sapiens) (P42574 28-227 limits assumed): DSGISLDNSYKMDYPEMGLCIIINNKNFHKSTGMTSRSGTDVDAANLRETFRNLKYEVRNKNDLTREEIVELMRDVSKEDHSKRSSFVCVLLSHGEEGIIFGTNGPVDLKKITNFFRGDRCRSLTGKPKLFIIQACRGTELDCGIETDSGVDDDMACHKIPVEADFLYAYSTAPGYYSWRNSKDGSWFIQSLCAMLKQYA

[4] = luciferase luminescence interference by compounds, confirmation, artefact control for SENP inhibitor project, biochemical, single concentration, SENP8 reaction pre-completed (AID 488919;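 active = mean inhibition above about 50% when retested at one dose, limit read from the data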;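 note: plate controls were DMSO wells with completed reaction for no effect and substrate without enzyme for full effect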); details: Pre-incubated SENP8/Z-RLRGG-aminoluciferin, at 12.5 µM, stronger effect = higher value
[5] = activators of apoptotic CHOP UPR arm, confirmation, cell-based, CHO-CHOP luciferase reporter, single concentration (AID 463112; in the data active = activation above about 33%;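 note: 0% = DMSO wells and 100% = tunicamycin 10 µg/mL wells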); details: CHO-CHOP cells, CHOP-luciferase reporter luminescence; at 10 µM; stronger effect = higher value; percent of tunicamycin response, DMSO as zero
[6] = target: Tumor necrosis factor receptor superfamily member 10B (Homo sapiens) (UniProt O14763); assay: caspase-8 TRAIL sensitization, hit retest, confirmation, cell-based, NB7+caspase-8, with/without TRAIL, luminescence panel (AID 651596; in the data active = activity above about 50%); details: NB7 neuroblastoma + caspase-8, TRAIL sensitization, luminescence viability, with TRAIL, mean of runs, at 10 µM, stronger effect = higher value
Sequence of Tumor necrosis factor receptor superfamily member 10B (Homo sapiens) (O14763 whole entry, looked up): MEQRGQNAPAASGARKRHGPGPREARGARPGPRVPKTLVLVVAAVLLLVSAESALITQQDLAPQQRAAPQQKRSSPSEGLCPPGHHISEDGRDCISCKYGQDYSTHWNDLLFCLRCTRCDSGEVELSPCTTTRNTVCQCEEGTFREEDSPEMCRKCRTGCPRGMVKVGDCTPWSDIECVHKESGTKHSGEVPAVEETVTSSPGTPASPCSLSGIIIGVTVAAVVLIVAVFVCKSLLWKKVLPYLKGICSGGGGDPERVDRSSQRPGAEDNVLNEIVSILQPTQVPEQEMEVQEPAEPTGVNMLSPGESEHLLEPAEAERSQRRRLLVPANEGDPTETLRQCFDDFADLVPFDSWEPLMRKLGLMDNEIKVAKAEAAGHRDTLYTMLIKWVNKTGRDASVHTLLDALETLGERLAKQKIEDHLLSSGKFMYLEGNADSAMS

[7] = as above; details: NB7 neuroblastoma + caspase-8, without TRAIL, luminescence viability, without TRAIL, mean of runs, at 10 µM
[8] = target: Tumor necrosis factor receptor superfamily member 10B (Homo sapiens) (UniProt O14763); assay: TRAIL sensitizers in caspase-8 expressing neuroblastoma cells, dose response, NB7 cells plus caspase-8, luminescence, panel (AID 652002); details: NB7 neuroblastoma +caspase-8, TRAIL sensitization, luminescence viability, NB7+Caspase-8, with TRAIL, run 1; at 12.5 µM (top of the series)
[9] = target: Tumor necrosis factor receptor superfamily member 10B (Homo sapiens) (UniProt O14763); assay: as above; details: NB7 neuroblastoma +caspase-8, TRAIL sensitization, luminescence viability, NB7+Caspase-8, with TRAIL, run 2; at 12.5 µM (top of the series)
[10] = as above; details: NB7 neuroblastoma +caspase-8, no TRAIL, compound-alone cytotoxicity counter-screen, luminescence viability, NB7+Caspase-8, run 1; at 12.5 µM (top of the series) unless noted
[11] = as above; details: NB7 neuroblastoma +caspase-8, no TRAIL, compound-alone cytotoxicity counter-screen, luminescence viability, NB7+Caspase-8, run 2; at 12.5 µM (top of the series) unless noted

For `Cc1ccc(-n2ncc3c(Nc4cccc(C(=O)O)c4)ncnc32)cc1`, the inhibition [1] was 93.9% (active), the inhibition [2] was 98.1% (active) and the inhibition [3] was 102% (active). The inhibition (Caspase-3 (Homo sapiens)) was 44.3% (inactive) and the inhibition [4] was 83.5% (active).

For `CCC(=O)NC(Nc1cc(C)ccn1)(C(F)(F)F)C(F)(F)F`, the inhibition [1] was -4.5% (inactive), the inhibition [2] was -2.4% (inactive) and the inhibition [3] was -0.5% (inactive). For the same compound, the inhibition (Caspase-3 (Homo sapiens)) was 8.4% (inactive) and the inhibition [4] was 4.2% (inactive).

With `CC(OC(=O)c1ccc2ccccc2n1)C(=O)c1ccccc1` (stereo not given) the inhibition [1] was 54.3% (active), the inhibition [2] was 50% (inactive) and the inhibition [3] was 87.7% (active). For the same compound, the inhibition (Caspase-3 (Homo sapiens)) was 75% (active) and the inhibition [4] was 64.5% (active).

In the case of `COc1cc(NC(=O)c2cncc(-c3ccc(C#N)cc3)c2)cc(C(=O)Nc2cccc(C(F)(F)F)c2)c1`, the activation [5] is reported as 83.5% (active), the activity [6] is reported as 54.6% and the activity [7] is reported as 26.9%. The activity, % sensitization [8] was -1.86%, the activity, % sensitization [9] was -1.47% and the activity, % sensitization [10] was -11.8%. The activity, % sensitization [11] was -16.3%.

For `Brc1ccccc1C1Nc2cccc3cccc(c23)N1`, the inhibition [1] was -7.3% (inactive), the inhibition [2] was 3.3% (inactive) and the inhibition [3] was -9.3% (inactive). The inhibition (Caspase-3 (Homo sapiens)) was 1.1% (inactive) and the inhibition [4] was 3.4% (inactive).

For `O=C(Nc1ccccc1)Nc1ccccc1C(=O)NCc1ccco1`, the inhibition [1] was 2.7% (inactive), the inhibition [2] was 60.7% (active) and the inhibition [3] was 85.6% (active). The inhibition (Caspase-3 (Homo sapiens)) was 63.9% (active) and the inhibition [4] was 66.7% (active).

In the case of `COc1ccccc1NC(=O)c1ccc(N2CC3CC(C2)c2cccc(=O)n2C3)c(NC(=O)c2cccnc2)c1` (stereo not given), the inhibition [1] is reported as 8.2% (inactive), the inhibition [2] is reported as 5.2% (inactive) and the inhibition [3] is reported as 12.1% (inactive). For the same compound, the inhibition (Caspase-3 (Homo sapiens)) was 8.9% (inactive) and the inhibition [4] was 3.7% (inactive).

In the case of `CCOC(=O)c1c(NC(=O)CCl)sc(C(=O)N(CC)CC)c1C`, the activation [5] is reported as 27% (inactive), the activity [6] is reported as 95.3% and the activity [7] is reported as 93.8%.

For `O=C(c1ccc(CSc2ccccc2)cc1)N1CCCCCC1`, the inhibition [1] was 57.5% (active), the inhibition [2] was 57% (active) and the inhibition [3] was 80% (active). For the same compound, the inhibition (Caspase-3 (Homo sapiens)) was 54.3% (active) and the inhibition [4] was 65.5% (active).

With `CCCCCc1ccc(-c2ccc(C(=O)O)cc2)nc1` the inhibition [1] was -2.1% (inactive), the inhibition [2] was 54.7% (active) and the inhibition [3] was 76.9% (active). For the same compound, the inhibition (Caspase-3 (Homo sapiens)) was 9.2% (inactive) and the inhibition [4] was 63.9% (active).

In the case of `CCN1CC=C2C(C#N)=C(N)C(C#N)(C#N)[C@H](c3ccoc3)[C@H]2C1`, the inhibition [1] is reported as -12.3% (inactive), the inhibition [2] is reported as -5.5% (inactive) and the inhibition [3] is reported as -13.6% (inactive). The inhibition (Caspase-3 (Homo sapiens)) was 1.7% (inactive) and the inhibition [4] was -10.5% (inactive).

With `C/C(=C\C(=O)c1ccccc1)Nc1cccc(O)c1` the inhibition [1] was 43.1% (inactive), the inhibition [2] was 47.3% (inactive) and the inhibition [3] was 82.2% (active). The inhibition (Caspase-3 (Homo sapiens)) was 39.4% (inactive) and the inhibition [4] was 66.4% (active).

In the case of `O=[N+]([O-])c1ccc2nc(-c3ccccn3)[nH]c2c1`, the inhibition [1] is reported as 57.8% (active), the inhibition [2] is reported as 56% (active) and the inhibition [3] is reported as 82.6% (active). The inhibition (Caspase-3 (Homo sapiens)) was 81.5% (active) and the inhibition [4] was 48.8% (inactive).

For `CCc1ccc(C(=O)COC(=O)c2ccco2)cc1`, the inhibition [1] was 62.7% (active), the inhibition [2] was 62% (active) and the inhibition [3] was 83.3% (active). The inhibition (Caspase-3 (Homo sapiens)) was 74.5% (active) and the inhibition [4] was 68% (active).

For `O=C(Nc1ccccc1)c1ccc2c(c1)OCO2`, the inhibition [1] was 10.6% (inactive), the inhibition [2] was 74.3% (active) and the inhibition [3] was 93.9% (active). For the same compound, the inhibition (Caspase-3 (Homo sapiens)) was 88.9% (active) and the inhibition [4] was 54.8% (active).

In the case of `O=C(Nc1nnc(C2CC2)s1)c1ccccn1`, the inhibition [1] is reported as 49.3% (inactive), the inhibition [2] is reported as 49.2% (inactive) and the inhibition [3] is reported as 82.6% (active). For the same compound, the inhibition (Caspase-3 (Homo sapiens)) was 83.6% (active) and the inhibition [4] was 59.4% (active).

In the case of `CCOC(=O)c1cnc2[nH]c3ccccc3n2c1=O`, the inhibition [1] is reported as 30.1% (inactive), the inhibition [2] is reported as 79% (active) and the inhibition [3] is reported as 96.4% (active). The inhibition (Caspase-3 (Homo sapiens)) was 94.2% (active) and the inhibition [4] was 65.2% (active).

In the case of `c1ccc(Nc2nc(-c3ccncc3)cs2)nc1`, the inhibition [1] is reported as 84.9% (active), the inhibition [2] is reported as 85.1% (active) and the inhibition [3] is reported as 97.3% (active). The inhibition (Caspase-3 (Homo sapiens)) was 84% (active) and the inhibition [4] was 45.3% (inactive).

With `Cc1cccc(OC(=O)c2sc3ncn(C)c(=O)c3c2C)c1` the inhibition [1] was 1.1% (inactive), the inhibition [2] was 0.1% (inactive) and the inhibition [3] was 17.1% (inactive). For the same compound, the inhibition (Caspase-3 (Homo sapiens)) was 14.4% (inactive) and the inhibition [4] was -2.4% (inactive).

With `COc1ccc(NC(=O)Nc2cccc3cccnc23)cc1` the inhibition [1] was 86.4% (active), the inhibition [2] was 85.6% (active) and the inhibition [3] was 97.2% (active). For the same compound, the inhibition (Caspase-3 (Homo sapiens)) was 70.7% (active) and the inhibition [4] was 78.5% (active).

For `O=C(Nc1nnc(SCc2ccccc2)s1)c1ccco1`, the inhibition [1] was 6.7% (inactive), the inhibition [2] was 40.5% (inactive) and the inhibition [3] was 23.6% (inactive). The inhibition (Caspase-3 (Homo sapiens)) was 61.1% (active) and the inhibition [4] was 13.1% (inactive).

In the case of `O=C(/C=C/c1ccco1)Nc1ccc(Oc2ccccc2)cc1`, the inhibition [1] is reported as 51% (active), the inhibition [2] is reported as 64.2% (active) and the inhibition [3] is reported as 89.4% (active). The inhibition (Caspase-3 (Homo sapiens)) was 40.7% (inactive) and the inhibition [4] was 38.3% (inactive).

With `CCc1noc(C)c1C(=O)Nc1nc2ccc(OC)cc2s1` the inhibition [1] was 45.2% (inactive), the inhibition [2] was 42.8% (inactive) and the inhibition [3] was 78.3% (active). For the same compound, the inhibition (Caspase-3 (Homo sapiens)) was 58.3% (active) and the inhibition [4] was 19.6% (inactive).
